Data as given in PubChem BioAssay.
Several values for one entry are separate records, joined by “and”; a condition that tells them apart may be missing. Identical values can stand only once. Activity calls are given as the source filed them.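 How the source made its calls, unless noted: active means thallium flux through the channel raised or lowered by more than 3 SD from vehicle-only wells, actives on both sides; inactive means the rest.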

How the values were obtained:
[1] = galactose survival enhancers in mitochondrial complex I cybrids – cell-based, galactose medium, ATP luminescence, primary screen (AID 1645843;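 active means z-score of at least 1.8 in each of two replicates, scored against plate mean and spread of sample wells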;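 further: positive z means more ATP and so rescue of galactose-driven cybrid death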); details: complex I mutant cybrid cells, 72 h, hits give high values
F380Y = assay: BK channel mutant inhibitors and activators – cell-based, U2OS BacMam, thallium flux, beta subunits, selectivity assay, profiling panel (AID 1259406); details: U2OS BacMam BK variants, at 30 µM;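 further: initial slope of Thallos dye fluorescence rise after thallium is added; log ratio against the mean of 0.3% DMSO vehicle wells on the same plate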
F380Y/beta1 = assay: as above; details: U2OS BacMam BK variants, at 30 µM
[2] = target: NAD(+) hydrolase SARM1 (Homo sapiens) (UniProt Q6SZW1); assay: blocking NAD cleavage by SARM1 SAM-TIR – cell lysate, NAD-Glo luminescence (AID 1508614;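 active means compound whose remaining NAD level is above about 45 nM, limit read from the data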;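 further: higher remaining NAD means stronger inhibition of SARM1 NADase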); details: SAM-TIR HEK293T lysate NADase, at 1 µM, hits give high values
[3] = target: Mitogen-activated protein kinase 7 (Homo sapiens) (UniProt Q13164); assay: Gal4-ERK5 driven luciferase induction – cell-based, HTS, primary screen (AID 1508626;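 active means luciferase signal above three times the same-plate solvent-only control wells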;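 further: luciferase driven by Gal4-ERK5 fusion binding five Gal4 sites before minimal TATA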); details: HeLa Gal4-ERK5 transactivation, 18 h, at 5 µM, hits give high values
Mitogen-activated protein kinase 7 (Homo sapiens), sequence (Q13164 whole entry, looked up, the tested form may be a part): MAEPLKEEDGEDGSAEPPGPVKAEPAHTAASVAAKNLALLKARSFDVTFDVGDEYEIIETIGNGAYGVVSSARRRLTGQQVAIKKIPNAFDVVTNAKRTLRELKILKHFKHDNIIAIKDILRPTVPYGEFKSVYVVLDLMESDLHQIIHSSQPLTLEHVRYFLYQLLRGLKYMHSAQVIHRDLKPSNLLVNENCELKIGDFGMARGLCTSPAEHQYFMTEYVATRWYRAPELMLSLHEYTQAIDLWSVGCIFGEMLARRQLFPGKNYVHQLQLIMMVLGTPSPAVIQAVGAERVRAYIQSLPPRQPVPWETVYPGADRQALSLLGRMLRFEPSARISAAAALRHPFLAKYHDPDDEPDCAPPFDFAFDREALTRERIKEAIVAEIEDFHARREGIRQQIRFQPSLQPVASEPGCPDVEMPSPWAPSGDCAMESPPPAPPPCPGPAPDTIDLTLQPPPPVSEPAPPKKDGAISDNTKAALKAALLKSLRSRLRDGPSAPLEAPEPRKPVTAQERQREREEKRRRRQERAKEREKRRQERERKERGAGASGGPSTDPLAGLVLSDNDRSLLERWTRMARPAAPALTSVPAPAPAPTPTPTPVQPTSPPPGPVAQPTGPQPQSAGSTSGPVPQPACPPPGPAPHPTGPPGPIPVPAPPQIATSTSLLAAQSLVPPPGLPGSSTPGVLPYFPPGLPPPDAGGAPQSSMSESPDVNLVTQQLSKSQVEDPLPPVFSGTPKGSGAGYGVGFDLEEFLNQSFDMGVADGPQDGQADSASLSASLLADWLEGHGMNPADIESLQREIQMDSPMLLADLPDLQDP

NAD(+) hydrolase SARM1 (Homo sapiens), sequence (Q6SZW1 whole entry, looked up, the tested form may be a part): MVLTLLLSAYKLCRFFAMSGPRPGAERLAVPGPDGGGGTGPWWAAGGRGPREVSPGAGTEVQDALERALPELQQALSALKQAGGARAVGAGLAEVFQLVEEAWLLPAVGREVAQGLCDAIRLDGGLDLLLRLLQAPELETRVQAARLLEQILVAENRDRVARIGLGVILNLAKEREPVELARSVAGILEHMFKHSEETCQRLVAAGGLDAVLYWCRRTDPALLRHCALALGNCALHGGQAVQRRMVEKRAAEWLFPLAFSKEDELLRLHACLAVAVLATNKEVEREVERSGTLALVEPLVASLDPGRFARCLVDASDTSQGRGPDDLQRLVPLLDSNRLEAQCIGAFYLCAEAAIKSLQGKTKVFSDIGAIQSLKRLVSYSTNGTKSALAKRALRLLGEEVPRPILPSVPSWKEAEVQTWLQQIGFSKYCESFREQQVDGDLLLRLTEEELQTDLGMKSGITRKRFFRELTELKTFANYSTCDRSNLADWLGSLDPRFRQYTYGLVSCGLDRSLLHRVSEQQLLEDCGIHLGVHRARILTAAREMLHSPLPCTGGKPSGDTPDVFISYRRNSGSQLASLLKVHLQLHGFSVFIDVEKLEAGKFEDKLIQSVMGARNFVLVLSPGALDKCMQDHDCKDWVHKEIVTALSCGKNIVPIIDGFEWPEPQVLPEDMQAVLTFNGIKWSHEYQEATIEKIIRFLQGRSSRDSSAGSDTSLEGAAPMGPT

For `Cc1[nH]cnc1CN1CCc2c(c3ccccc3n2C)C1=O`, the z-score [1] was -0.045 (inactive), the log fold change Tl+ flux (F380Y) was 0.0315 (inactive) and the log fold change Tl+ flux (F380Y/beta1) was 0.0327 (inactive).

With `C#C[C@]1(O)CC[C@H]2[C@@H]3CCc4cc(O)ccc4[C@H]3CC[C@@]21C` the remaining NAD [2] was 10 nM (inactive), the luciferase signal [3] was 76 AU (inactive) and the log fold change Tl+ flux (F380Y) was 0.0259 (inactive).

For `CN(CCCN1c2ccccc2CCc2ccccc21)CC(=O)c1ccc(Cl)cc1`, the z-score [1] was -1.82 (inactive) and -0.185 (inactive), the log fold change Tl+ flux (F380Y) was -0.0806 (inactive) and the log fold change Tl+ flux (F380Y/beta1) was -0.0237 (inactive).

For `O=C(O)CCCCC1CCSS1` (stereo not given), the remaining NAD [2] was 10 nM (inactive).

In the case of `CN1CCN(c2cc3c(cc2F)c(=O)c(C(=O)O)cn3-c2ccc(F)cc2)CC1`, the remaining NAD [2] is reported as 10 nM (inactive).

In the case of `O=c1[nH]cnc2c1ncn2[C@H]1CC[C@@H](CO)O1`, the z-score [1] is reported as 0.385 (inactive), the log fold change Tl+ flux (F380Y) is reported as -0.00984 (inactive) and the log fold change Tl+ flux (F380Y/beta1) is reported as -0.0163 (inactive).

In the case of `CC1=C(C(=O)O)N2C(=O)[C@@H](NC(=O)[C@H](N)C3=CCC=CC3)[C@H]2SC1`, the remaining NAD [2] is reported as 10 nM (inactive) and the luciferase signal [3] is reported as 48 AU (inactive).

In the case of `CN(Cc1cnc2nc(N)nc(N)c2n1)c1ccc(C(=O)N[C@@H](CCC(=O)O)C(=O)O)cc1`, the z-score [1] is reported as -1.06 (inactive) and -0.71 (inactive) and the log fold change Tl+ flux (F380Y) is reported as -0.0413 (inactive).

For `Cc1nc(-c2ccc(OCC(C)C)c(C#N)c2)sc1C(=O)O`, the remaining NAD [2] was 10 nM (inactive).

In the case of `O=C(O)CSCC(=O)NC1CCSC1=O` (stereo not given), the remaining NAD [2] is reported as 10 nM (inactive).

In the case of `CN(C)CC[C@@H](c1ccc(Br)cc1)c1ccccn1`, the z-score [1] is reported as -0.265 (inactive), the log fold change Tl+ flux (F380Y) is reported as 0.102 (inactive) and the log fold change Tl+ flux (F380Y/beta1) is reported as 0.0384 (inactive).

In the case of `O=C(O)/C=C/c1ccc(Cn2ccnc2)cc1`, the z-score [1] is reported as 0 (inactive) and 0.26 (inactive), the log fold change Tl+ flux (F380Y) is reported as 0.00524 (inactive) and the log fold change Tl+ flux (F380Y/beta1) is reported as 0.0144 (inactive).

For `CC1CCN(CCCC(=O)c2ccc(F)cc2)CC1`, the z-score [1] was 0.28 (inactive) and -0.14 (inactive) and the log fold change Tl+ flux (F380Y) was 0.0312 (inactive).

In the case of `CC(=O)Oc1c(C)c(C)c2c(c1C)CC[C@@](C)(CCC[C@H](C)CCC[C@H](C)CCCC(C)C)O2`, the remaining NAD [2] is reported as 10 nM (inactive).

For `C[C@@H]1CN(CCCn2c3ccccc3c3ccccc32)C[C@H](C)N1`, the z-score [1] was -0.695 (inactive), the log fold change Tl+ flux (F380Y) was 0.145 (active) and the log fold change Tl+ flux (F380Y/beta1) was 0.208 (active).

For `CCOC(=O)n1ccn(C)c1=S`, the remaining NAD [2] was 10 nM (inactive).

For `CCCCCC(C)N` (stereo not given), the remaining NAD [2] was 10 nM (inactive).

In the case of `CN1CCC(=C2c3ccccc3CCc3sccc32)CC1`, the remaining NAD [2] is reported as 10 nM (inactive), the luciferase signal [3] is reported as 76 AU (inactive) and the z-score [1] is reported as -0.795 (inactive). The log fold change Tl+ flux (F380Y) was -0.0249 (inactive).

For `CCCc1c(OCCCCc2nn[nH]n2)ccc(C(C)=O)c1O`, the z-score [1] was 2.16 (active) and the log fold change Tl+ flux (F380Y) was 0.0613 (inactive).

In the case of `C[C@@H]1CN(c2c(F)c(F)c3c(=O)c(C(=O)O)cn(C4CC4)c3c2F)C[C@H](C)N1`, the remaining NAD [2] is reported as 10 nM (inactive).

For `C#CCN[C@@H]1CCc2ccccc21`, the remaining NAD [2] was 10 nM (inactive).

For `NS(=O)(=O)Cc1noc2ccccc12`, the z-score [1] was 1.1 (inactive) and -0.005 (inactive) and 0.465 (inactive), the log fold change Tl+ flux (F380Y) was 0.00455 (inactive) and the log fold change Tl+ flux (F380Y/beta1) was -0.0156 (inactive).

For `CN(CCOc1ccc(NS(C)(=O)=O)cc1)CCc1ccc(NS(C)(=O)=O)cc1`, the z-score [1] was 0.355 (inactive) and 0.06 (inactive) and 0.77 (inactive), the log fold change Tl+ flux (F380Y) was 0.0506 (inactive) and the log fold change Tl+ flux (F380Y/beta1) was 0.0264 (inactive).

For `CCc1c(C)[nH]c2c1C(=O)C(CN1CCOCC1)CC2` (stereo not given), the z-score [1] was 0.39 (inactive) and -0.105 (inactive), the log fold change Tl+ flux (F380Y) was 0.0409 (inactive) and the log fold change Tl+ flux (F380Y/beta1) was 0.015 (inactive).

In the case of `COc1ccc(CC2c3cc(OC)c(OC)cc3CC[N+]2(C)CCC(=O)OCCCCCOC(=O)CC[N+]2(C)CCc3cc(OC)c(OC)cc3C2Cc2ccc(OC)c(OC)c2)cc1OC` (stereo not given), the remaining NAD [2] is reported as 10 nM (inactive), the z-score [1] is reported as -0.89 (inactive) and 0.01 (inactive) and the log fold change Tl+ flux (F380Y) is reported as -0.0106 (inactive).

With `CN(C)CCCSc1ccccc1NC(=O)/C=C/c1ccccc1` the z-score [1] was -0.09 (inactive) and 0.525 (inactive) and the log fold change Tl+ flux (F380Y) was 0.0773 (inactive).

With `COc1cc(C)c(Cc2cnc(N)nc2N)cc1OC` the z-score [1] was 0.02 (inactive), the log fold change Tl+ flux (F380Y) was 0.0111 (inactive) and the log fold change Tl+ flux (F380Y/beta1) was 0.0334 (inactive).

In the case of `CCCCC1(COC(=O)CCC(=O)O)C(=O)N(c2ccccc2)N(c2ccccc2)C1=O`, the remaining NAD [2] is reported as 10 nM (inactive).

With `COc1cc(C(=O)NC2CCCNC2)cc(OC)c1OC` (stereo not given) the z-score [1] was 0.125 (inactive), the log fold change Tl+ flux (F380Y) was -0.0595 (inactive) and the log fold change Tl+ flux (F380Y/beta1) was -0.0621 (inactive).

With `Cc1ccnc(NS(=O)(=O)c2ccc(N)cc2)n1` the remaining NAD [2] was 10 nM (inactive) and the luciferase signal [3] was 68 AU (inactive).

With `Nc1ccc(S(=O)(=O)Nc2ccccn2)cc1` the remaining NAD [2] was 10 nM (inactive) and the luciferase signal [3] was 64 AU (inactive).

With `O=C(CCCCC(=O)Nc1c(I)cc(I)c(C(=O)O)c1I)Nc1c(I)cc(I)c(C(=O)O)c1I` the remaining NAD [2] was 10 nM (inactive) and the luciferase signal [3] was 44 AU (inactive).

With `Cc1nnc(NS(=O)(=O)c2ccc(N)cc2)s1` the remaining NAD [2] was 10 nM (inactive) and the luciferase signal [3] was 184 AU (inactive).

In the case of `COc1cc(NS(=O)(=O)c2ccc(N)cc2)ncn1`, the remaining NAD [2] is reported as 10 nM (inactive) and the luciferase signal [3] is reported as 44 AU (inactive).

With `Cc1c(NC(C)C)c(=O)n(-c2ccccc2)n1C` the remaining NAD [2] was 10 nM (inactive) and the luciferase signal [3] was 56 AU (inactive).
